# Reference: PubChem BioAssay (EPA / NIEHS)
# Inconclusive results are not listed. The source made the active and inactive calls. How the source made its calls, unless noted: active means hit-call score of the fitted dose curve at least 0.9, where 1 is the maximum; inconclusive means response in the unintended direction; inactive means score below 0.9.
# Molecular target: PGR (gene 5241) (UniProt P06401)
# Assay: TOX21_PR_BLA_Followup_Antagonist_ratio: Tox21 HEK293 Progesterone Receptor (PR) Antagonism Beta-lactamase Follow-Up Assay, Ratio (AID 2283934);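 further: PR-UAS-bla HEK293T cells stimulated with 1 nM R5020 agonist for 16 hr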
# In short: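 Antagonist mode used 1 nM R5020 (final) as agonist on a beta-lactamase reporter line in HEK293T cells. Activity was taken from the substrate cleavage ratio after 16 hr exposure.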
# Sequence of PGR (gene 5241) (P06401 whole entry, looked up): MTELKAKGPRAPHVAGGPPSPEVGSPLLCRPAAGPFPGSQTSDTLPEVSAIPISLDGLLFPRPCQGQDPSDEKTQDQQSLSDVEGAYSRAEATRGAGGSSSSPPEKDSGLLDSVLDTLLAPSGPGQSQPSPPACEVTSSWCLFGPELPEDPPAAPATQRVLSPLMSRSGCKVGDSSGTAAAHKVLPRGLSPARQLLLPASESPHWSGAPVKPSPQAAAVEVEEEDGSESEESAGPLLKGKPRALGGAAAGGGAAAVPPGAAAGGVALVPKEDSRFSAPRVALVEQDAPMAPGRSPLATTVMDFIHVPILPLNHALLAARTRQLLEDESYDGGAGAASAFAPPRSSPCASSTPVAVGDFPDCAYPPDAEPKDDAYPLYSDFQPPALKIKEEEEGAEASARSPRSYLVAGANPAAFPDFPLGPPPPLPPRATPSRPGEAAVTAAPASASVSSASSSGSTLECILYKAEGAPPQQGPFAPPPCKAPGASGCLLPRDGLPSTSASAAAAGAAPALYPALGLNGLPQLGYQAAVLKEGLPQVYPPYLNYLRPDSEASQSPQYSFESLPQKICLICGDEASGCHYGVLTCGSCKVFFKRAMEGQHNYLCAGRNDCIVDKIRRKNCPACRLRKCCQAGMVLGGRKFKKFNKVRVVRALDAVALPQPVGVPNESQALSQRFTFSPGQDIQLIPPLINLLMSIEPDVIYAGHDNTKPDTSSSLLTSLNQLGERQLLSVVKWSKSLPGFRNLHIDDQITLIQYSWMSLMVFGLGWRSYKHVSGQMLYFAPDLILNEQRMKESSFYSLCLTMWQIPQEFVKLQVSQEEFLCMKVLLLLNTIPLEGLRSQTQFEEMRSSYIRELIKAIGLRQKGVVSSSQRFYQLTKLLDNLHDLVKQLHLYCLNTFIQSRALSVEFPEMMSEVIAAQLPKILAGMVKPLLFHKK
Compound,AC50,outcome
CCN(CC)C(=O)C(C)Oc1cccc2ccccc12 (stereo not drawn),28.4 µM (active),
CC1(C)CCC(=Cc2ccc(Cl)cc2)C1(O)Cn1cncn1 (stereo not drawn),,inactive
N#Cc1c[nH]cc1-c1cccc2c1OC(F)(F)O2,2.42 µM (active),

# System: not listed separately
# Assay: TOX21_PR_BLA_Followup_Agonist_viability: Viability Assessment in the Tox21 HEK293 Progesterone Receptor (PR) Agonism Beta-lactamase Follow-Up Assay (AID 2283935);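 further: cells exposed to compound for 16 hr at 37 °C; signal loss means lower viability so actives are cytotoxic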
# In short: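 Multiplexed viability counter-screen: ATP-coupled luciferase signal measured after 30 min at room temperature, following 16 hr compound treatment of PR-UAS-bla HEK293T cells grown in charcoal-stripped serum.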
row,Compound,outcome
1,CCN(CC)C(=O)C(C)Oc1cccc2ccccc12 (stereo not drawn),inactive
2,CC1(C)CCC(=Cc2ccc(Cl)cc2)C1(O)Cn1cncn1 (stereo not drawn),inactive
3,N#Cc1c[nH]cc1-c1cccc2c1OC(F)(F)O2,inactive

# System: not listed separately
# Assay: TOX21_PR_BLA_Followup_Antagonist_viability: Viability Assessment in the Tox21 HEK293 Progesterone Receptor (PR) Antagonism Beta-lactamase Follow-Up Assay (AID 2283936);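 further: hits lower the luminescence signal meaning cytotoxicity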
# In short: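 PR-UAS-bla HEK293T cells (3,000/well, 2% charcoal-stripped FBS) given compound plus R5020 agonist, 16 h at 37C. CellTiter-Glo added after bla read, 30 min at room temperature; luminescence loss indicates cytotoxicity.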
row,Compound,outcome
1,CCN(CC)C(=O)C(C)Oc1cccc2ccccc12 (stereo not drawn),inactive
2,CC1(C)CCC(=Cc2ccc(Cl)cc2)C1(O)Cn1cncn1 (stereo not drawn),inactive
3,N#Cc1c[nH]cc1-c1cccc2c1OC(F)(F)O2,inactive

# Molecular target: PGR (gene 5241) (UniProt P06401)
# Assay: TOX21_PR_LUC_Followup_Antagonist: Tox21 HEK293 Progesterone Receptor (PR) Antagonism Luciferase Follow-Up Assay (AID 2283938);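 further: curve fitted upward as signal gain over DMSO baseline despite antagonist label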
# In short: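 Cells are grown 5 days in charcoal-stripped-FBS assay medium, plated, left 5 h, then dosed with compound and incubated 16 h. ONE-Glo reagent is added and luminescence read after 30 min.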
Compound,outcome,AC50
CCN(CC)C(=O)C(C)Oc1cccc2ccccc12 (stereo not drawn),inactive,
CC1(C)CCC(=Cc2ccc(Cl)cc2)C1(O)Cn1cncn1 (stereo not drawn),inactive,
N#Cc1c[nH]cc1-c1cccc2c1OC(F)(F)O2,,7.11 µM (active)

# System: not listed separately
# Assay: TOX21_PR_LUC_Followup_Agonist_viability: Viability Assessment in the Tox21 HEK293 Progesterone Receptor (PR) Agonism Luciferase Follow-Up Assay (AID 2283941);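 further: loss of signal means cytotoxicity so actives lower viability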
# In short: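 Luminescent ATP quantitation (CellTiter-Glo) serves as the read-out; a drop flags cytotoxic compounds. Cells are HEK293-PR-A-luc grown in 10% charcoal-stripped FBS, plated 3,000/well, and exposed to compound for 16 h.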
row,Compound,outcome
1,CCN(CC)C(=O)C(C)Oc1cccc2ccccc12 (stereo not drawn),inactive
2,CC1(C)CCC(=Cc2ccc(Cl)cc2)C1(O)Cn1cncn1 (stereo not drawn),inactive
3,N#Cc1c[nH]cc1-c1cccc2c1OC(F)(F)O2,inactive

# System: not listed separately
# Assay: CCTE_Harrill_HTTr_Viability_DMEM_6hr: (Pilot) CCTE's 6-hour Cell Viability Assessment for the High-Throughput Transcriptomics (HTTr) Platform, in MCF-7 cells cultured in DMEM + 10% fetal bovine serum, Harrill Lab (AID 2283973; active means hit-call score of the fitted dose curve at least 0.9, where 1 is the maximum; inactive means score below 0.9)
# In short: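 MCF-7 cells in DMEM + 10% FBS, eight-point dilution series, 6 h exposure. Membrane integrity by propidium iodide exclusion with high-content imaging; bidirectional fit versus DMSO.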
row,Compound,outcome
1,Cc1c(COC(=O)[C@@H]2[C@H](/C=C(\Cl)C(F)(F)F)C2(C)C)cccc1-c1ccccc1,inactive
2,CC1(C)C(C=C(Cl)Cl)C1C(=O)OC(C#N)c1cccc(Oc2ccccc2)c1 (stereo not drawn),inactive
3,C=CCOC(=O)C(C)(C)OC(=O)c1cc(-n2c(=O)cc(C(F)(F)F)n(C)c2=O)ccc1Cl,inactive
4,CCOC(=O)C(C)OC(=O)c1cc(Oc2ccc(C(F)(F)F)cc2Cl)ccc1[N+](=O)[O-] (stereo not drawn),inactive

# System: not listed separately
# Assay: CCTE_Harrill_HTTr_Viability_DMEM_12hr: (Pilot) CCTE's 12-hour Cell Viability Assessment for the High-Throughput Transcriptomics (HTTr) Platform, in MCF-7 cells cultured in DMEM + 10% fetal bovine serum, Harrill Lab (AID 2283974; active means hit-call score of the fitted dose curve at least 0.9, where 1 is the maximum; inactive means score below 0.9)
# In short: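 MCF-7 cells in DMEM + 10% FBS exposed 12 h to an eight-point dilution series; membrane integrity scored by propidium iodide exclusion with high-content imaging, bidirectional fitting versus DMSO.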
row,Compound,outcome
1,Cc1c(COC(=O)[C@@H]2[C@H](/C=C(\Cl)C(F)(F)F)C2(C)C)cccc1-c1ccccc1,inactive
2,CC1(C)C(C=C(Cl)Cl)C1C(=O)OC(C#N)c1cccc(Oc2ccccc2)c1 (stereo not drawn),inactive
3,C=CCOC(=O)C(C)(C)OC(=O)c1cc(-n2c(=O)cc(C(F)(F)F)n(C)c2=O)ccc1Cl,inactive
4,CCOC(=O)C(C)OC(=O)c1cc(Oc2ccc(C(F)(F)F)cc2Cl)ccc1[N+](=O)[O-] (stereo not drawn),inactive
